Growth data for 15 molecules are collected here from PubChem BioAssay (NCI).

Some test systems named below: SR leukemia; RPMI-8226 leukemia; OVCAR-8 ovarian; OVCAR-5 ovarian; OVCAR-4 ovarian; SK-OV-3 ovarian; HS 578T breast; NCI/ADR-RES ovarian; OVCAR-3 ovarian; IGROV1 ovarian.
Common to all, as to assay: NCI-60 one-dose screen, 48 h (100 = growth as untreated, 0 = no growth, -100 = all killed)
Holding throughout (details): 10 µM unless noted

SMILES strings stand for the structures. Compounds without any hit were thinned out: in the full panel of roughly 83,000, 20% have a hit.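 Cells were grown in 96-well plates and exposed to the test compound at a single concentration for 48 hours; results are reported as percent growth, with values below 10 considered active.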 A number with no mark means an inactive call. The source made the active and inactive calls.

Consider `COc1ccc(/C=N/NC(=O)c2c(N)nn(C)c2Nc2ccccc2)cc1`, for which the growth in the experiment with SR leukemia was 18.9%; in the experiment with RPMI-8226 leukemia, 61.6%; with OVCAR-8 ovarian it was 70.8%; with OVCAR-5 ovarian, 76.9%; in the experiment with OVCAR-4 ovarian it was 87%; in the experiment with SK-OV-3 ovarian, 49.6%. Besides, the figures for the growth in the experiment on HS 578T breast and with NCI/ADR-RES ovarian were 38.1% and 33%, respectively.

`N#C/C(=C\c1cccc2c1OCO2)C(=O)Nc1sc2c(c1C#N)CCCC2`: the growth in the experiment on SR leukemia was 90.3%; with RPMI-8226 leukemia it was 101%; in the experiment on OVCAR-8 ovarian, 105%; in the experiment on OVCAR-5 ovarian, 101%; in the experiment with OVCAR-4 ovarian, 108%; with SK-OV-3 ovarian, 98.5%. For the same molecule, the growth is 102% in the experiment on HS 578T breast and 106% in the experiment with NCI/ADR-RES ovarian.

Take `COc1ccc(C(=NNS(=O)(=O)c2ccc(C)cc2)c2ccccc2)cc1OC`: the growth in the experiment with SR leukemia is 111%; in the experiment on RPMI-8226 leukemia, 93.6%; in the experiment on OVCAR-8 ovarian it was 97.5%; in the experiment with OVCAR-5 ovarian, 103%; in the experiment with OVCAR-4 ovarian it was 102%; in the experiment with SK-OV-3 ovarian, 107%. The growth was 104% with HS 578T breast and 96.8% in the experiment with NCI/ADR-RES ovarian.

`Cc1ncn(-c2ccc(/C=N/Nc3ccnc4cc(Cl)ccc34)cc2)c1C`: the growth was -21.3% (active) in the experiment on SR leukemia; -27.2% (active) in the experiment on RPMI-8226 leukemia; -57.5% (active) with OVCAR-8 ovarian; 102% with OVCAR-5 ovarian; -68.3% (active) in the experiment with OVCAR-4 ovarian; 102% with SK-OV-3 ovarian. Further, the growth in the experiment on HS 578T breast is -16.1% (active); in the experiment on NCI/ADR-RES ovarian, 8.02% (active).

For the molecule `COc1cc2cc(Oc3ccc(NC(=O)c4cc(C(F)(F)F)cc(C(F)(F)F)c4)cc3)c(C)nc2cc1OCCN1CCOCC1`, the growth in the experiment with SR leukemia is 20.6%; with RPMI-8226 leukemia, 24.6%; with OVCAR-8 ovarian, 80.1%; in the experiment on OVCAR-5 ovarian it was 95.7%; in the experiment with OVCAR-4 ovarian, 48.8%; in the experiment on SK-OV-3 ovarian, 87.5%. In addition, the growth in the experiment on OVCAR-3 ovarian was 78.9%; in the experiment with HS 578T breast, 36.7%; in the experiment on NCI/ADR-RES ovarian, 62.4%.

Regarding `CCOC(=O)c1c(N)c(C#N)cn1Cc1ccc(Cl)cc1Cl`, the growth is 26.2% in the experiment on SR leukemia; 83% with RPMI-8226 leukemia; 94.4% with OVCAR-8 ovarian; 85.5% with OVCAR-5 ovarian; 79.3% in the experiment on OVCAR-4 ovarian; 101% in the experiment with SK-OV-3 ovarian. Further, the growth is 73.4% with HS 578T breast and 61.5% in the experiment with NCI/ADR-RES ovarian.

Take `CCCCc1nc2c(N)nc3ccccc3c2n1Cc1ccc(OC)cc1`: the growth in the experiment on SR leukemia was 46.2%; in the experiment on RPMI-8226 leukemia, 34.1%; with OVCAR-8 ovarian it was 67.4%; in the experiment on OVCAR-5 ovarian, 82.4%; in the experiment on OVCAR-4 ovarian, 58.1%; in the experiment with SK-OV-3 ovarian, 74.8%. Further, the growth with IGROV1 ovarian is 56.8%; with NCI/ADR-RES ovarian, 59.2%.

`CC1=C(SCC(=O)OCCCCCC(C)C)C(=O)c2ccccc2C1=O`: the growth in the experiment with SR leukemia was 83.7%; in the experiment on RPMI-8226 leukemia, 61%; in the experiment on OVCAR-8 ovarian, 92.1%; in the experiment on OVCAR-5 ovarian it was 113%; in the experiment with OVCAR-4 ovarian it was 70.1%; in the experiment on SK-OV-3 ovarian it was 104%. Also, the growth in the experiment on OVCAR-3 ovarian is 74%; in the experiment with HS 578T breast it was 91.8%; with NCI/ADR-RES ovarian, 100%.

As to `CCN(CC)S(=O)(=O)c1ccc(-c2nc(C(Cl)Cl)nc3cc(C)nn23)cc1`, the growth in the experiment on SR leukemia was 9.52% (active); in the experiment on RPMI-8226 leukemia it was -7.21% (active); with OVCAR-8 ovarian, 12.3%; with OVCAR-5 ovarian it was 41.5%; in the experiment on OVCAR-4 ovarian, 34.4%; with SK-OV-3 ovarian it was 18.4%. The growth is 21.1% in the experiment with OVCAR-3 ovarian, 35.6% in the experiment with HS 578T breast and 14% with NCI/ADR-RES ovarian.

`CC(C)NC(=O)c1cc(-c2ccc(NC(=O)Nc3ccc(F)c(C(F)(F)F)c3)cc2)nc2cccnc12`: the growth in the experiment with SR leukemia was 81.6%; in the experiment on RPMI-8226 leukemia it was 89.8%; in the experiment on OVCAR-8 ovarian, 79.5%; in the experiment with OVCAR-5 ovarian, 113%; in the experiment with OVCAR-4 ovarian it was 92.3%; in the experiment with SK-OV-3 ovarian, 105%. For the same molecule, the growth was 109% in the experiment on OVCAR-3 ovarian, 87.6% in the experiment with HS 578T breast and 98.2% in the experiment with NCI/ADR-RES ovarian.

Regarding `Cc1cc(Br)ccc1-n1cc(C#N)c(N)c1C(=O)c1ccc(Br)cc1`, the growth in the experiment with SR leukemia is 89.4%; in the experiment with RPMI-8226 leukemia, 106%; in the experiment on OVCAR-8 ovarian, 106%; in the experiment on OVCAR-5 ovarian, 114%; in the experiment with OVCAR-4 ovarian, 114%; with SK-OV-3 ovarian, 109%. Moreover, the growth is 115% in the experiment on OVCAR-3 ovarian, 106% in the experiment on HS 578T breast and 103% with NCI/ADR-RES ovarian.

For the molecule `CCc1cc2c(cc1Cl)nc1c(=O)[nH]c(=O)nc-1n2CCOCC(C)(C)C`, the growth was 35.8% in the experiment on SR leukemia; 68.5% in the experiment with RPMI-8226 leukemia; 72.2% with OVCAR-8 ovarian; 119% in the experiment on OVCAR-5 ovarian; 52.5% in the experiment on OVCAR-4 ovarian; 110% in the experiment on SK-OV-3 ovarian. Moreover, the figures for the growth in the experiment with IGROV1 ovarian and in the experiment on NCI/ADR-RES ovarian were 60.3% and 79.2%, respectively.

Take `Cc1ccc(C(=O)Nc2ccc(CNCCN3CCOCC3)c(C(F)(F)F)c2)cc1C#Cc1cnc2cccnn12`: the growth in the experiment on SR leukemia was -15.7% (active); with RPMI-8226 leukemia, -12.8% (active); in the experiment with OVCAR-8 ovarian, 13.3%; in the experiment on OVCAR-5 ovarian it was 33.5%; in the experiment with OVCAR-4 ovarian it was 25.1%; with SK-OV-3 ovarian, 57.7%. In addition, the growth was 21.6% with OVCAR-3 ovarian, -13.3% (active) with HS 578T breast and 5.66% (active) in the experiment on NCI/ADR-RES ovarian.

Take `N#CC1=C2NCCCNc3oc(nc3C#N)Cc3ccccc3CC(=N1)O2`: the growth is 36.6% in the experiment on SR leukemia; 19.9% in the experiment on RPMI-8226 leukemia; 97.4% in the experiment with OVCAR-8 ovarian; 102% in the experiment with OVCAR-5 ovarian; 94.5% in the experiment on OVCAR-4 ovarian; 102% in the experiment on SK-OV-3 ovarian. Further, the growth with HS 578T breast was 92.4%; in the experiment on NCI/ADR-RES ovarian it was 97.8%.

For `O=C1CSC(c2cn(-c3ccccc3)nc2-c2ccc(Cl)cc2)N1c1ccccc1` (configuration not stated), the growth in the experiment with SR leukemia is 109%; with RPMI-8226 leukemia, 103%; in the experiment with OVCAR-8 ovarian, 104%; in the experiment with OVCAR-5 ovarian, 112%; in the experiment on OVCAR-4 ovarian, 110%; with SK-OV-3 ovarian it was 114%. The growth in the experiment on OVCAR-3 ovarian was 124%; in the experiment with HS 578T breast it was 108%; in the experiment on NCI/ADR-RES ovarian, 104%.
